Screens as filed in PubChem.
Most compounds without a hit are left out; they make up all but 1.7% or so of the library.
GLP-1R agonist: activates the human GLP-1 receptor | HEK293 GLP-1R CRE-luciferase, luminescence, 4-6 h; cells express a hypersensitive GLP-1R form | Potency, µM (top dose mostly 45.6 µM), most hits filed as activators | actives 0.007% (n = 380,000) | AID 624172
Target sequence (P43220 whole entry, looked up): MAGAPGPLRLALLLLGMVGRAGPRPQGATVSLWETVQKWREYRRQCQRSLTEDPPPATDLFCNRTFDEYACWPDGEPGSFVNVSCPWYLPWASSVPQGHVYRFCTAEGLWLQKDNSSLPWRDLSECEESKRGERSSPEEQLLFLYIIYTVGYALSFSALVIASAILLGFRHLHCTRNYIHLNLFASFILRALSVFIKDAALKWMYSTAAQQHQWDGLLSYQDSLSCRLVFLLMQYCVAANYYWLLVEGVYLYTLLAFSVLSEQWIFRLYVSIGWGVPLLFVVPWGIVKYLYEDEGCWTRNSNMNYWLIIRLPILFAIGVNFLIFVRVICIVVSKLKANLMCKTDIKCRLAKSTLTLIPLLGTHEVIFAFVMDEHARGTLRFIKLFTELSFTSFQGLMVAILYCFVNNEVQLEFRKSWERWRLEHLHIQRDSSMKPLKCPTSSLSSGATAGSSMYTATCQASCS
GLP1R cytotox: cytotoxicity counter-screen for GLP-1 receptor inverse agonists; HEK293 cAMP-luciferase reporter cells, luminescence, 24 h; Potency, µM (doses to about 38.3 µM), usual class: inhibitors; actives 0.13% (n = 410,000);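 also: loss of luciferase light is scored as toxicity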
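To flag toxic compounds, the library was rerun on cells for 24 hr at 37 deg C and 5% CO2. Viability-linked luminescence was captured 12 min after adding luciferase detection reagent.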
GLP1R inv ag: GLP-1 receptor (human) inverse agonism; AID 624417; Potency, µM (titrated, usually from 38.3 µM), usual class: inhibitors; HEK293 GLP-1R CRE-luciferase, luminescence, 24 h; GLP-1R form is constitutively active; actives 1.6% (n = 410,000); also: nearly all actives have a fitted effect of over 55% in size
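Readout was luciferase luminescence, measured 12 min after detection reagent at room temperature. Beforehand, GLP-1R reporter HEK293 cells had sat 12 h, then received compounds for 24 hr at 37 deg C.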
Numbers stand for hits; - = inactive; ? = inconclusive; . = no result shown; [ ] = dose if it differs, or a comment. Calls follow the shape of the dose curve; as a rule, active = well fitted curve in the direction sought with a large enough effect; inconclusive = small, poorly fitted or top-dose-only effect, or another doubt; inactive = no such curve, though single readings can be large; an effect the other way counts as inactive or inconclusive.

SMILES | GLP-1R agonist | GLP1R cytotox | GLP1R inv ag
O=S(=O)(c1ccc(Cl)cc1)c1nc(-c2ccco2)oc1SCc1ccccc1F | . | - | ?
O=C(CSc1n[nH]c(-c2ccccc2)n1)NCCCc1ccccc1 | . | - | -
Cn1nnnc1NN=Cc1ccccc1 | - | - | -
COc1ccc(/C=C2\SC(=S)N(CCCC(=O)N3CCN(C)CC3)C2=O)cc1 | - | ? | ?
CCCCC(=O)c1ccc(OC(=O)c2ccc([N+](=O)[O-])cc2)cc1 | - | - | -
O=C(CCn1ccnc1)Nc1ccc2ccccc2c1 | - | - | -
COc1cccc(/C=C2\SC(=S)N(CCC(=O)NCCc3ccc(O)cc3)C2=O)c1 | - | ? | 3.98µM
COc1ccc(Cl)cc1NC(=O)CN(C)C(=O)C12CC3CC(CC(Cl)(C3)C1)C2 | - | - | ?
CCCn1c(SCC(=O)Nc2cccnc2Cl)n[nH]c1=O | - | - | -
Cc1onc(-c2ccccc2Cl)c1C(=O)Nc1ccc(Cl)cn1 | - | - | ?
Cc1ccc(-c2nnc(SCC(=O)NCCN3C(=O)CSC3=O)n2C)cc1 | - | - | -
CCN(CC)CC(O)Cn1c2ccccc2c2ccccc21 (stereo not drawn) | - | - | ?
Cc1ccc(N/N=C2\CCS(=O)(=O)c3sccc32)cc1 | - | - | 4µM
O=S(=O)(/C(=C/c1ccc(C(F)(F)F)cc1)c1nc2ccccc2[nH]1)c1ccccc1 | - | 7.94µM | 1.78µM
O=C1/C(=C/c2cccc(Br)c2)SC(=S)N1CCC(=O)N(CCO)c1ccccc1 | - | - | 11.2µM
COc1ccc(C(CNC(=O)c2oc3ccccc3c2C)N2CCCC2)cc1 (stereo not drawn) | ? | - | ?
N/C(=N\OC(=O)c1cccc(Cl)c1)c1ccccn1 | - | ? | ?
O=C(CCC(=O)OCC(F)(F)C(F)F)Nc1ccccc1F | - | - | -
CC1(c2ccc3ccccc3c2)NC(=O)N(CC(=O)N2CCN(c3ccccc3O)CC2)C1=O (stereo not drawn) | - | - | 11.2µM
O=C(NCc1ccccc1)c1cccc(COc2ccc3c(c2)CCC3)c1 | - | - | 4.5µM
COc1ccc(N(C(=O)COc2c(C)cccc2C)S(=O)(=O)c2ccc(Cl)cc2)cc1 | . | - | 10µM
CSc1ccc(-c2nc3c(C)cccn3c2Nc2ccc3c(c2)OCCO3)cc1 | . | - | ?
Cc1cc(C)cc(N(C(=O)c2cccs2)C2C=CS(=O)(=O)C2)c1 (stereo not drawn) | - | - | -
C=CC[C@H](CC(=O)N(CCO)Cc1ccccc1)C(=O)N[C@@H](COC(=O)[C@H](CC=C)CC(=O)OC(C)(C)C)Cc1c[nH]c2ccccc12 | - | - | -
Cn1cccc1/C=N/NC(=O)CSc1nc2ccccc2n1C | - | - | -
SMILES | GLP-1R agonist | GLP1R cytotox | GLP1R inv ag
Fc1ccc(C2c3[nH]c4ccccc4c3CCN2Cc2cccn2-c2ncccn2)cc1 (stereo not drawn) | - | - | 11µM
N#CC1(c2ccc(NC(=O)c3ccccc3F)cc2)CCCC1 | - | - | 4.5µM
O=S(=O)(NC1c2cccc3cccc(c23)C1N1CCNCC1)c1ccccc1 (stereo not drawn) | - | - | 10µM
CCOC(=O)C1=C(CN2CCN(c3ccccc3OC)CC2)NC(=O)NC1c1ccccc1 (stereo not drawn) | - | - | -
CCOc1ccc(C(=O)Nc2nnc(SCC(=O)NCC3CCCO3)s2)cc1 (stereo not drawn) | - | - | 2µM
CCCn1c(CNC(=O)c2ccccc2)nc2ccccc21 | - | - | -
COc1ccc(C(=O)N2CCCCC2c2cc(C(=O)NCc3ccc(F)cc3)no2)cc1 (stereo not drawn) | - | - | ?
Cc1ccc2oc(C(=O)Nc3c(C(=O)Nc4cccc(Cl)c4)oc4ccccc34)cc(=O)c2c1 | . | - | -
COc1ccc(NC(=O)N2CCc3c(sc4c3CCCC4)C2c2ccc(F)cc2)cc1 (stereo not drawn) | . | - | 2.8µM
C=CCN(C(=O)c1cccc(S(=O)(=O)N2CCN(C)CC2)c1)c1nc(-c2ccccc2)cs1 | - | - | 11µM
C=C(C)CNC(=S)N=Nc1c(O)[nH]c2ccc([N+](=O)[O-])cc12 | - | 4.5µM | -
CCC(=O)N1CCc2cc(Br)cc(S(=O)(=O)N3CCCC(C(=O)NCc4cccc(OC)c4)C3)c21 (stereo not drawn) | - | - | -
COc1cccc(NC(=O)CN(C)C(=O)/C=C/c2cn(-c3ccccc3)nc2-c2ccc(C)cc2)c1 | - | - | 2µM
O=C(Nc1ccccc1C(F)(F)F)c1ccc(F)c(S(=O)(=O)N2CCc3ccccc3C2)c1 | . | - | ?
CCn1cc(CCCC(=O)NCc2ccccc2OC)c2ccccc21 | - | - | ?
CC(C)NC(=O)C(=O)NCCC1CCCCN1S(=O)(=O)c1cccs1 (stereo not drawn) | - | - | -
CCCCCOc1ccc(Br)cc1/C(C)=N/NC1=NCCN1 | - | ? | 2.2µM
CCOC(=O)N1CCN(CC(=O)Nc2sc(CC)cc2C(=O)c2ccc(OC)cc2)CC1 | - | - | 5.6µM
Cc1ccccc1Cn1c(CN2CCC(C(=O)NCCc3ccccc3)CC2)cc2ccccc21 | . | - | 11µM
COc1ccc(-n2ncc(C(=O)Nc3ccc(C)cc3Cl)c2C2CCN(C(=O)OC(C)(C)C)CC2)cc1 | . | - | ?
Cc1ccc(NC(=O)CN(C)C(=O)c2ccc(NS(=O)(=O)c3cccc([N+](=O)[O-])c3)cc2)cc1 | - | - | -
Cc1ccc(OC(C)C(=O)Nc2ccncc2)cc1 (stereo not drawn) | - | - | -
CC(OCCN1CCCC1)(c1ccc(F)cc1)c1ccc(F)cc1 | - | ? | 10µM
Cc1ccc(S(=O)(=O)N(C)C)cc1NC(=O)COC(=O)c1cccs1 | - | - | -
COc1ccc2c(c1)c1c(c(=O)n(Cc3ccccc3)c(=O)n1Cc1cc(C)ccc1C)n2C | - | - | -
SMILES | GLP-1R agonist | GLP1R cytotox | GLP1R inv ag
CCCOc1ccc(-c2cn3ccccc3n2)cc1 | - | - | 7.1µM
Cc1ccc(/C=[N+](\[O-])c2ccc(N(C)C)cc2)c2nsnc12 | - | -[7.66 µM] | -[7.66 µM]
CCOC(=O)c1ccc(NC(=O)C2CCCN(c3ncnc4onc(-c5ccc(F)cc5)c34)C2)cc1 (stereo not drawn) | . | - | ?
Cn1c(C(=O)N2CCN(c3nc4ccccc4s3)CC2)cc2sccc21 | - | - | -
COc1cccc2c1C(CCCC(=O)O)CCC2 (stereo not drawn) | - | - | -
COc1ccc(CNc2nc3c(-c4ccccc4)nnn3c3ccccc23)cc1 | - | - | -
O=C(Nc1ccc(Cl)c(Cl)c1)C1=Cc2ccccc2OC1 | - | - | 10µM
Cc1nc(-c2ccc(S(=O)(=O)Nc3cccc(Cl)c3)cc2)co1 | - | - | ?
COc1ccc2nc(NC(=O)c3cc(=O)c4cc(C)cc(C)c4o3)sc2c1 | . | - | -
Cc1sc(-n2cccc2)c(C(C)NC(=O)Nc2cccc(C(F)(F)F)c2)c1C (stereo not drawn) | . | - | 8.91µM
Cc1oc(-c2ccc(Cl)cc2)nc1CSCC(=O)NC1CCN(Cc2ccccc2)CC1 | - | - | ?
c1ccc2cc(CSCc3nc4ccccc4[nH]3)ccc2c1 | - | ? | 10µM
CCn1cc(C(=O)N2CCN(c3cccc(Cl)c3)CC2)c(=O)c2cc(S(=O)(=O)N3CCCCC3)ccc21 | . | - | -
COC(=O)c1cnn(-c2ccc(C(=O)Nc3cc(OC)c(OC)c(OC)c3)cc2)c1N | . | - | -
CN1CCC(N(C)S(=O)(=O)c2ccc(NC(=O)Cc3ccc(F)cc3)cc2)CC1 | - | - | ?
